Compounds without any hit were thinned out: in the full panel of roughly 79,000, 15% have a hit. Values without a mark were called inactive. Calls of active or inactive are those of the source. Rule as the data show it: active = growth inhibition above about 70%; inactive = the rest.

Assay [1] is described as follows: NCI Yeast Anticancer Drug Screen. Data for the rad50 strain (AID 155).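 Also: 0% = growth of vehicle-only cultures of the same strain.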 The settings on record: S. cerevisiae rad50 strain growth inhibition, stronger effect = higher value. Put shortly: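 DNA repair mutant yeast, compound exposure, growth read-out; inhibition is taken relative to vehicle.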
A short description of assay [2]: NCI Yeast Anticancer Drug Screen. Data for the mec2-1 strain (AID 157). The settings on record: S. cerevisiae mec2-1 strain, stronger effect = higher value. Put shortly: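 mec2-1 yeast strain, carrying an alteration in DNA damage repair or cell cycle control, was exposed to compounds; growth inhibition was measured relative to vehicle-treated controls.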
Assay [3] in a line: NCI Yeast Anticancer Drug Screen. Data for the sgs1 mgt1 strain (AID 161).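 Also: 0% = growth of cultures given vehicle only.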 The settings on record: S. cerevisiae sgs1 mgt1 strain, stronger effect = higher value. In a few lines:
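Percent growth inhibition was derived by comparing compound-exposed mutant yeast with vehicle-exposed cultures. The strain carries alterations in DNA damage repair.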

Assay [4] can be described thus: NCI Yeast Anticancer Drug Screen. Data for the bub3 strain (AID 167). The settings on record: S. cerevisiae bub3 mutant strain, stronger effect = higher value. Put shortly: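 In this screen, a yeast mutant lacking normal mitotic checkpoint function is challenged with compound. Relative growth versus vehicle gives the inhibition value.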
A short description of assay [5]: NCI Yeast Anticancer Drug Screen. Data for the mlh1 rad18 strain (AID 175). The note with it: S. cerevisiae mlh1 rad18 strain growth inhibition, stronger effect = higher value. Put shortly: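 Growth inhibition of the yeast strain was measured after compound exposure and expressed relative to vehicle-treated controls. The strain carries defined defects in DNA damage repair.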

The nature of assay [6]: NCI Yeast Anticancer Drug Screen. Data for the cln2 rad14 strain (AID 165).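 Also: 0% = growth equal to vehicle treated cultures.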 The settings on record: S. cerevisiae cln2 rad14 strain, stronger effect = higher value. Put shortly:
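Yeast carrying cln2 and rad14 alterations (cell cycle control and DNA damage repair) were exposed to compounds. Growth inhibition was measured against vehicle-treated controls.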

Where [7] appears, read: at 5.0 µM (retest, dose inferred, filed as 0.5).
Where [8] appears, read: at 50.0 µM (retest, dose inferred, filed as 5.0).

Take `CCOC(=O)C(C(=O)OCC)C1(c2ccccc2)OC(=O)c2ccccc21` (stereo not given): the growth inhibition in assay [1] (setting [7]) was 0%; in assay [1] (setting [8]) it was 13%; in assay [1] (at 50.0 µM) it was 0.55%; in assay [2] (setting [7]), 13%; in assay [2] (setting [8]), 27%; in assay [2] (at 50.0 µM), 5.3%. The growth inhibition in assay [3] (setting [7]) was -1%; in assay [3] (setting [8]), 21%; in assay [3] (at 50.0 µM), 52.9%; in assay [4] (setting [7]), -7%; in assay [4] (setting [8]), -6%; in assay [4] (at 50.0 µM) it was 8.8%. Besides, the figures for the growth inhibition in assay [5] (setting [7]), in assay [5] (setting [8]) and in assay [5] (at 50.0 µM) were -4%, 5% and -8.55%, respectively.

For `C[n+]1c(-c2cccc(OCCOCCOc3cccc(-c4c5cc(N)ccc5c5ccc(N)cc5[n+]4C)c3)c2)c2cc(N)ccc2c2ccc(N)cc21`, the growth inhibition in assay [1] (setting [7]) was 36%; in assay [1] (setting [8]), 96% (active); in assay [1] (at 50.0 µM) it was 85.5% (active); in assay [2] (setting [7]), 6%; in assay [2] (setting [8]), 95% (active); in assay [2] (at 50.0 µM) it was 82.7% (active). Also, the growth inhibition was 25% in assay [3] (setting [7]); 97% (active) in assay [3] (setting [8]); 81.3% (active) in assay [3] (at 50.0 µM); 10% in assay [6] (setting [7]); 59% in assay [6] (setting [8]); 62.9% in assay [6] (at 50.0 µM). Moreover, the growth inhibition in assay [4] (setting [7]) is 22%; in assay [4] (setting [8]), 94% (active); in assay [4] (at 50.0 µM) it was 78.8% (active); in assay [5] (setting [7]), 35%; in assay [5] (setting [8]) it was 95% (active); in assay [5] (at 50.0 µM), 86.5% (active).

`COC(=O)c1cc2c(c(C(=O)OC)c1O)C(=O)C=CC2=O`: the growth inhibition is 2% in assay [1] (setting [7]); 78% (active) in assay [1] (setting [8]); 84.5% (active) in assay [1] (at 50.0 µM); 8% in assay [2] (setting [7]); 95% (active) in assay [2] (setting [8]); 84% (active) in assay [2] (at 50.0 µM). The growth inhibition in assay [3] (setting [7]) is 5%; in assay [3] (setting [8]) it was 80% (active); in assay [3] (at 50.0 µM), 80% (active); in assay [4] (setting [7]), -2%; in assay [4] (setting [8]), 90% (active); in assay [4] (at 50.0 µM) it was 69.8%. The growth inhibition in assay [5] (setting [7]) is -28%; in assay [5] (setting [8]), 95% (active); in assay [5] (at 50.0 µM) it was 70.6% (active).

With `O=C(Cn1cnc2ccc([N+](=O)[O-])cc21)N1CCN(c2ccccc2)CC1`, the growth inhibition in assay [1] (setting [7]) is -2%; in assay [1] (setting [8]), -7%; in assay [1] (at 50.0 µM), 10.3%; in assay [2] (setting [7]) it was 4%; in assay [2] (setting [8]) it was 8%; in assay [2] (at 50.0 µM) it was 19.6%. In addition, the growth inhibition in assay [3] (setting [7]) was -25%; in assay [3] (setting [8]), 2%; in assay [3] (at 50.0 µM), 12.1%; in assay [6] (setting [7]), 7%; in assay [6] (setting [8]), -5%; in assay [6] (at 50.0 µM) it was -53.6%. The growth inhibition in assay [4] (setting [7]) was 10%; in assay [4] (setting [8]), 7%; in assay [4] (at 50.0 µM), -15.4%; in assay [5] (setting [7]), -9%; in assay [5] (setting [8]), -22%; in assay [5] (at 50.0 µM) it was 0.6%.

With `CC(=O)c1ccc(Br)cc1NC1=CC(=O)c2ncccc2C1=O`, the growth inhibition in assay [1] (setting [7]) was 95% (active); in assay [1] (setting [8]) it was 95% (active); in assay [1] (at 50.0 µM), 86.7% (active); in assay [2] (setting [7]), 88% (active); in assay [2] (setting [8]), 94% (active); in assay [2] (at 50.0 µM) it was 91.2% (active). Further, the growth inhibition in assay [6] (setting [7]) was 77% (active); in assay [6] (setting [8]) it was 90% (active); in assay [6] (at 50.0 µM), 88.3% (active); in assay [4] (setting [7]), 83% (active); in assay [4] (setting [8]) it was 95% (active); in assay [4] (at 50.0 µM), 89.7% (active). Moreover, the growth inhibition was 87% (active) in assay [5] (setting [7]), 95% (active) in assay [5] (setting [8]) and 87.3% (active) in assay [5] (at 50.0 µM).

As to `Cc1c(N)cccc1[N+](=O)[O-]`, the growth inhibition is 2% in assay [1] (setting [7]); 8% in assay [1] (setting [8]); 97.8% (active) in assay [1] (at 50.0 µM); -6% in assay [2] (setting [7]); 6% in assay [2] (setting [8]); 98.6% (active) in assay [2] (at 50.0 µM). The growth inhibition in assay [6] (setting [7]) is -1%; in assay [6] (setting [8]) it was 7%; in assay [6] (at 50.0 µM), 95.5% (active); in assay [4] (setting [7]), 3%; in assay [4] (setting [8]) it was 15%; in assay [4] (at 50.0 µM), 98.2% (active). Further, the growth inhibition was 0% in assay [5] (setting [7]), 2% in assay [5] (setting [8]) and 98.5% (active) in assay [5] (at 50.0 µM).

In the case of `Cc1nc2sc3c(c2c2nnnn12)CCCC3`, the growth inhibition in assay [1] (setting [7]) is 2%; in assay [1] (setting [8]), 28%; in assay [1] (at 50.0 µM), 6.6%; in assay [2] (setting [7]), 8%; in assay [2] (setting [8]) it was 29%; in assay [2] (at 50.0 µM), 16.9%. The growth inhibition in assay [3] (setting [7]) is 24%; in assay [3] (setting [8]), 74% (active); in assay [3] (at 50.0 µM), 53%; in assay [6] (setting [7]), 4%; in assay [6] (setting [8]) it was 23%; in assay [6] (at 50.0 µM) it was -6.5%. The growth inhibition was 3% in assay [4] (setting [7]); 11% in assay [4] (setting [8]); 27.6% in assay [4] (at 50.0 µM); 7% in assay [5] (setting [7]); 31% in assay [5] (setting [8]); 9.45% in assay [5] (at 50.0 µM).

In the case of `COc1ccc2c(c1)C(=O)C(Br)CC2` (stereo not given), the growth inhibition was 16% in assay [1] (setting [7]); 98% (active) in assay [1] (setting [8]); 25.4% in assay [1] (at 50.0 µM); 12% in assay [2] (setting [7]); 99% (active) in assay [2] (setting [8]); 66.6% in assay [2] (at 50.0 µM). Besides, the growth inhibition is 2% in assay [3] (setting [7]); 55% in assay [3] (setting [8]); 71.2% (active) in assay [3] (at 50.0 µM); 26% in assay [6] (setting [7]); 92% (active) in assay [6] (setting [8]); 32% in assay [6] (at 50.0 µM). Besides, the growth inhibition in assay [4] (setting [7]) was 32%; in assay [4] (setting [8]), 99% (active); in assay [4] (at 50.0 µM) it was 70%; in assay [5] (setting [7]), 13%; in assay [5] (setting [8]), 99% (active); in assay [5] (at 50.0 µM) it was 65.8%.

For `Nc1ncnc2c1c(-c1ccccc1)cn2-c1ccc(Cl)cc1`, the growth inhibition was 5% in assay [1] (setting [7]); 26% in assay [1] (setting [8]); 22.2% in assay [1] (at 50.0 µM); 2% in assay [2] (setting [7]); 10% in assay [2] (setting [8]); 15.5% in assay [2] (at 50.0 µM). In addition, the growth inhibition was 16% in assay [3] (setting [7]); 61% in assay [3] (setting [8]); 71.8% (active) in assay [3] (at 50.0 µM); 8% in assay [4] (setting [7]); 5% in assay [4] (setting [8]); -17.4% in assay [4] (at 50.0 µM). Besides, the figures for the growth inhibition in assay [5] (setting [7]), in assay [5] (setting [8]) and in assay [5] (at 50.0 µM) were 5%, 23% and 14.8%, respectively.

Regarding `O=C1c2ccccc2C(c2ccccc2)(c2ccccc2)N1c1ccccc1`, the growth inhibition is 3% in assay [1] (setting [7]); 79% (active) in assay [1] (setting [8]); 97% (active) in assay [1] (at 50.0 µM); -1% in assay [2] (setting [7]); 80% (active) in assay [2] (setting [8]); 96.5% (active) in assay [2] (at 50.0 µM). Further, the growth inhibition in assay [3] (setting [7]) is 28%; in assay [3] (setting [8]), 90% (active); in assay [3] (at 50.0 µM), 95.6% (active); in assay [6] (setting [7]), 18%; in assay [6] (setting [8]), 69%; in assay [6] (at 50.0 µM), 91.3% (active). Further, the growth inhibition in assay [4] (setting [7]) was 5%; in assay [4] (setting [8]), 81% (active); in assay [4] (at 50.0 µM), 95.7% (active); in assay [5] (setting [7]) it was 57%; in assay [5] (setting [8]), 89% (active); in assay [5] (at 50.0 µM), 95.6% (active).

For the origin of these results see PubChem BioAssay (NCI).
